Test results as given in PubChem BioAssay.

Target: Alpha-bungarotoxin (Bungarus multicinctus) (UniProt P60615)
Test: compounds binding labelled alpha-BTX control protein – biochemical, small-molecule microarray, Alexa647 label, 635/667 nm fluorescence, artefact control for SMM control protein annotation, profiling panel (AID 1117)
Settings: alpha-BTX-A647 binding fluorescence, higher = more signal

Alpha-bungarotoxin (Bungarus multicinctus), sequence (P60615 whole entry, looked up): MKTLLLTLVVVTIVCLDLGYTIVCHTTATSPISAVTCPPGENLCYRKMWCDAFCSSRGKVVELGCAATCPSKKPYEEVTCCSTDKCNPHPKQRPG

**Q.** For `CC(C)C[C@H]1NC(=O)[C@@]23C(=O)N[C@@H](Cc4ccccc4)C2[C@H](C)[C@@]2(C)O[C@H]2C3/C=C/C/C=C\CNC(=O)[C@@H]2CCCN2C1=O` (stereo not given in full), which composite z-score is on record?
**A.** Its composite z-score is 0.288.

**Q.** Which composite z-score does the source give for `C#CCN(C/C=C/c1ccccc1)[C@H](CO[Si](C)(C)C(C)(C)C)c1ccccc1` here?
**A.** Its composite z-score is -0.482.

**Q.** `COC(=O)C1(CC(C)C)C=C2C(=C(C(C)C)C(=O)C2C)CN1` (stereo not given) was tested. Which composite z-score did it give?
**A.** The composite z-score was -0.77.

**Q.** With `CC=CC(O)C1C=CC2C(=O)N(C)C(=O)C2N1NC(=O)OC(C)(C)C` (stereo not given) as the compound, how does the composite z-score read?
**A.** Its composite z-score is 0.277.

**Q.** Which composite z-score does the source give for `COc1cc2c(cc1O)C(C1CC1)N(Cc1ccc([N+](=O)[O-])o1)CC2` (stereo not given) here?
**A.** Its composite z-score is 0.42.

**Q.** `CC(C)C[C@H]1NC(=O)[C@@H](C)NC(=O)[C@@]23C(=O)N[C@@H](Cc4ccccc4)C2[C@H](C)[C@@]2(C)O[C@H]2C3/C=C/C/C=C\CNC1=O` (stereo not given in full) was tested. Which composite z-score did it give?
**A.** The composite z-score was -0.133.

**Q.** For `COCCOC(=O)N1C(=O)[C@@]2(c3cc(C#Cc4ccc(OC)cc4)ccc31)[C@H](C(=O)N1CCCCCCC1)[C@H]1C(=O)O[C@H](c3ccccc3)[C@H](c3ccccc3)N1[C@@H]2c1ccccc1OCCO`, which composite z-score is on record?
**A.** Its composite z-score is 2.27.

**Q.** `CCCCN1CC=CC23O[C@@H]4C=CCOC(=O)[C@@H]4[C@H]2C(=O)N(C(CO)C(C)C)[C@@H]3C1=O` (stereo not given in full) was tested. Which composite z-score did it give?
**A.** Its composite z-score is -0.843.

**Q.** Which composite z-score does the source give for `C[C@H]1NC(=O)C([C@@H](C)OCc2ccccc2)NC(=O)[C@@]23C(=O)N[C@@H](Cc4ccccc4)C2[C@H](C)[C@@]2(C)O[C@H]2C3/C=C/C/C=C\CNC1=O` (stereo not given in full) here?
**A.** The composite z-score was 0.21.

**Q.** For `C=CCC(OC(C)=O)[C@@H]1[C@@H](N(Cc2cc3ccccc3o2)C(=O)c2cccc3ccccc23)c2cc(OCCCO)ccc2N1C(=O)c1ccc2ccccc2c1` (stereo not given in full), which composite z-score is on record?
**A.** Its composite z-score is 0.0671.

**Q.** Which composite z-score does the source give for `NC(=O)NCC#Cc1ccc2c(c1)[C@]1(C(=O)N2)[C@H](C(=O)N2CCCCCCC2)[C@H]2C(=O)O[C@H](c3ccccc3)[C@H](c3ccccc3)N2[C@@H]1c1ccc(O)cc1` here?
**A.** The composite z-score was 2.01.

**Q.** For `[N-]=[N+]=NCc1ccccc1[C@H]1OC(c2ccc(OCCCO)cc2)=N[C@@]1(Cc1ccccc1)C(=O)N1CCOCC1`, which composite z-score is on record?
**A.** The composite z-score was 1.28.

**Q.** How did the composite z-score turn out when `CC(C)=CCN(C(=O)C#Cc1ccccc1)[C@H](CO)c1ccccc1` was run?
**A.** The composite z-score was 0.14.

**Q.** How did the composite z-score turn out when `CCCC=C(CCC)[C@@H](NC(=O)c1ccco1)c1ccc(C(=O)OC)cc1` was run?
**A.** Its composite z-score is 1.38.

**Q.** For `CN(C)CCCCNC(=O)[C@H]1C[C@H]2C(=O)NCC(=O)N2[C@H]1c1cccc(OCCO)c1`, which composite z-score is on record?
**A.** The composite z-score was -0.115.

**Q.** For `N#Cc1ccc(C(O)C2C=CC3C(=O)NC(=O)C3N2Nc2ccccn2)cc1` (stereo not given), which composite z-score is on record?
**A.** The composite z-score was 0.617.

**Q.** With `C=CCC(OC(C)=O)[C@@H]1[C@@H](N(Cc2ccc(-c3cccc(C(F)(F)F)c3)o2)C(=O)Cc2ccc(F)cc2)c2cc(OCCCO)ccc2N1C(=O)c1ccc2ccccc2c1` (stereo not given in full) as the compound, how does the composite z-score read?
**A.** The composite z-score was -0.318.

**Q.** With `COCCOC(=O)N1C(=O)[C@@]2(c3cc(C#CC4(O)CCCCCC4)ccc31)[C@H](c1ccc(OCCO)cc1)N1[C@H](c3ccccc3)[C@H](c3ccccc3)OC(=O)[C@H]1[C@@H]2C(=O)N1CCCCCCC1` as the compound, how does the composite z-score read?
**A.** The composite z-score was 1.89.

**Q.** Which composite z-score does the source give for `CO[C@H]1O[C@H](CO)[C@@H](OC(=O)Nc2ccc(C(F)(F)F)cc2)[C@H](OC(=O)Nc2ccccc2-c2ccccc2)[C@@H]1OC(=O)Nc1ccccc1-c1ccccc1` here?
**A.** Its composite z-score is 2.18.

**Q.** How did the composite z-score turn out when `COCCOC(=O)N1C(=O)[C@@]2(c3cc(C#CCC(C(=O)OC)C(=O)OC)ccc31)[C@H](C(N)=O)[C@H]1C(=O)O[C@H](c3ccccc3)[C@H](c3ccccc3)N1[C@@H]2c1ccc(OCCO)cc1` was run?
**A.** The composite z-score was 1.44.

**Q.** With `CCCCNC(=O)c1ccc(C#C[Si](C)(C)C)c(OC(C)=O)c1` as the compound, how does the composite z-score read?
**A.** The composite z-score was 0.25.

**Q.** `COCCOC(=O)N1C(=O)[C@@]2(c3cc(C#Cc4ccc(OC)cc4)ccc31)[C@H](C(=O)Nc1nc3ccccc3s1)[C@H]1C(=O)O[C@H](c3ccccc3)[C@H](c3ccccc3)N1[C@@H]2c1ccccc1OCCO` was tested. Which composite z-score did it give?
**A.** The composite z-score was 0.968.

**Q.** How did the composite z-score turn out when `COC(=O)[C@@]1(Cc2ccc(F)cc2)[C@H]2c3cc(C(=O)N4CCCC4)n(CCO)c3C[C@H]2CN1C(=O)c1ccccc1` was run?
**A.** The composite z-score was -0.063.

**Q.** Which composite z-score does the source give for `CCC[C@@H]1C=C(C(=O)OCC)[C@H](c2ccccc2)N1S(=O)(=O)c1ccc(C)cc1` here?
**A.** Its composite z-score is 1.26.

**Q.** Which composite z-score does the source give for `COCCOC(=O)N1C(=O)[C@@]2(c3ccccc31)[C@H](C(N)=O)[C@H]1C(=O)O[C@H](c3ccccc3)[C@H](c3ccccc3)N1[C@@H]2c1ccc(OCCO)cc1` here?
**A.** The composite z-score was 1.37.
